Measurements published in PubChem BioAssay (NCATS).
Results filed as inconclusive are left out. Activity calls are given as the source filed them. The call rests on the fitted dose curve. Starred links: 1 amine or outer side, 2 acyl side, 3 side chain; linkers in the order of their positions; H or OH if unused. Positions of bridges follow the written chain, without caps; N, C: chain ends. Non-standard residues stand in square brackets, D forms with d. Residues, ends and D or L forms follow the SMILES beside them. ξ: configuration not given here. *: point of attachment. ΔAla(3-NHCONH2) = NC(=O)NC=C(N)C(=O)O; X1 = NC1=NCCC(C(N[*:1])C(=O)[*:2])N1; ξβ3hOrn = NCCCC(N)CC(=O)*; Dap = NC[CH](N)C(=O)O

Legend:
[1] = Primary qHTS for inhibitors of SARS-S pseudo-typed particle cell entry (AID 1479145); settings: SARS-S pseudotyped particle cell entry, luciferase reporter; series mostly up to 57.1 µM; further: nearly all actives have a fitted effect of over 45% in size
[2] = Primary qHTS for Huh7 cytotoxicity: counterscreen for inhibitors of MERS-S pseudotyped particle cell entry (AID 1479147); settings: cell viability read-out; series mostly up to 57.1 µM
[3] = Primary qHTS for inhibitors of MERS-S pseudo-typed particle cell entry (AID 1479149); settings: MERS-S pseudotyped particle entry, luciferase; series mostly up to 57.1 µM; further: nearly all actives have a fitted effect of over 60% in size
[4] = Primary qHTS for Vero E6 cytotoxicity: counterscreen for inhibitors of SARS-S pseudo-typed particle cell entry (AID 1479150); settings: cell viability; series mostly up to 57.1 µM
On the % scale 0 is the no-effect control and ±100 the full control effect.

O=c1n(CCCN2CCN(c3cccc(Cl)c3)CC2)nc2ccccn12
inactive: Potency [1] | Potency [2] | Potency [3] | Potency [4]

C[C@@H](O)[C@H]1C(=O)N2C(C(=O)O)=C(S[C@@H]3CN[C@H](C(=O)N(C)C)C3)[C@H](C)[C@H]12
inactive: Potency [1] | Potency [2] | Potency [3] | Potency [4]

C[C@@H]1C[C@H]2[C@@H]3CCC4=CC(=O)C=C[C@]4(C)[C@@]3(F)[C@@H](O)C[C@]2(C)[C@@]1(O)C(=O)CO
inactive: Potency [1] | Potency [2] | Potency [3] | Potency [4]

OC(Cn1cncn1)(Cn1cncn1)c1ccc(F)cc1F
inactive: Potency [1] | Potency [2] | Potency [3] | Potency [4]

O=C1CCC(N2C(=O)c3ccccc3C2=O)C(=O)N1 (stereo unspecified)
inactive: Potency [1] | Potency [2] | Potency [3] | Potency [4]

Nc1nc2c(ncn2COC(CO)CO)c(=O)[nH]1
inactive: Potency [1] | Potency [2] | Potency [3] | Potency [4]

CC(=O)OCC(CCn1cnc2cnc(N)nc21)COC(C)=O
inactive: Potency [1] | Potency [2] | Potency [3] | Potency [4]

COc1cc(C(=O)NCc2ccc(OCCN(C)C)cc2)cc(OC)c1OC
inactive: Potency [1] | Potency [2] | Potency [3] | Potency [4]

COc1cc2c(cc1OC)[C@@H]1CC(=O)[C@@H](CC(C)C)CN1CC2
inactive: Potency [1] | Potency [2] | Potency [3] | Potency [4]

C[C@](N)(Cc1ccc(O)c(O)c1)C(=O)O
inactive: Potency [1] | Potency [2] | Potency [3] | Potency [4]

Cc1ccc(S(=O)(=O)NC(=O)NN2CCCCCC2)cc1
inactive: Potency [1] | Potency [2] | Potency [3] | Potency [4]

Cc1ccc2c(n1)Oc1ccc(C(C)C(=O)OCC(=O)N(C)C)cc1C2 (stereo unspecified)
inactive: Potency [1] | Potency [2] | Potency [3] | Potency [4]

N[C@@H](C(=O)N[C@@H]1C(=O)N2C(C(=O)O)=C(Cl)CS[C@H]12)c1ccccc1
inactive: activity change, negative = inhibition [1] -16.1% [at 11.4 µM] | outcome [2] inactive [at 11.4 µM] | outcome [3] inactive [at 11.4 µM] | outcome [4] inactive [at 11.4 µM]

Oc1cn2c(n1)Nc1ccc(Cl)c(Cl)c1C2
inactive: Potency [1] | Potency [2] | Potency [3] | Potency [4]

O=C(OC1C[C@H]2CC[C@@H](C1)[N+]21CCCC1)C(O)(c1ccccc1)c1ccccc1 (stereo partly specified)
inactive: Potency [1] | Potency [2] | Potency [3] | Potency [4]

O=C(O)CCNC(=O)c1ccc(N=Nc2ccc(O)c(C(=O)O)c2)cc1
inactive: Potency [1] | Potency [2] | Potency [3] | Potency [4]

CN(C)c1nc(N(C)C)nc(N(C)C)n1
inactive: Potency [1] | Potency [2] | Potency [3] | Potency [4]

NS(=O)(=O)c1cc2c(cc1Cl)NC=NS2(=O)=O
inactive: Potency [1] | Potency [2] | Potency [3] | Potency [4]

NCCCC(N)CC(=O)NCC1NC(=O)C(CO)NC(=O)C(N)CNC(=O)C(C2CCN=C(N)N2)NC(=O)C(=CNC(N)=O)NC1=O (stereo not drawn) (H-[Dap]S[Dap](ξβ3hOrn)[ΔAla(3-NHCONH2)][X1]; lactam 1-C; configuration not given here)
inactive: outcome [1] inactive [at 0.573 µM] | activity change, negative = cytotoxicity [2] 3.81% [at 0.573 µM] | outcome [3] inactive [at 0.573 µM] | outcome [4] inactive [at 0.573 µM]

Nc1cc(-c2ccncc2)c[nH]c1=O
inactive: Potency [1] | Potency [2] | Potency [3] | Potency [4]

O=NN(CCCl)C(=O)NC1CCCCC1
inactive: Potency [1] | Potency [2] | Potency [3] | Potency [4]

CCOC(=O)C1=C(C)NC(C)=C(C(=O)OC)C1c1cccc(Cl)c1Cl (stereo unspecified)
inactive: Potency [1] | Potency [2] | Potency [3] | Potency [4]

NC(=O)c1cn(Cc2c(F)cccc2F)nn1
inactive: Potency [1] | Potency [2] | Potency [3] | Potency [4]

COc1cc(Cc2cnc(N)nc2N)cc(OC)c1OC
inactive: Potency [1] | Potency [2] | Potency [3] | Potency [4]

CCCN(CCC)S(=O)(=O)c1ccc(C(=O)O)cc1
inactive: Potency [1] | Potency [2] | Potency [3] | Potency [4]

CN(C)CCc1c[nH]c2ccc(CS(=O)(=O)N3CCCC3)cc12
inactive: Potency [1] | Potency [2] | Potency [3] | Potency [4]

CC(=O)N[C@@H](CS)C(=O)O
inactive: Potency [1] | Potency [2] | Potency [3] | Potency [4]

CC1=NS(=O)(=O)c2cc(Cl)ccc2N1
inactive: Potency [1] | Potency [2] | Potency [3] | Potency [4]

CC1Cc2ccccc2N1NC(=O)c1ccc(Cl)c(S(N)(=O)=O)c1 (stereo unspecified)
inactive: Potency [1] | Potency [2] | Potency [3] | Potency [4]

Cc1[nH]c(=O)c(C#N)cc1-c1ccncc1
inactive: Potency [1] | Potency [2] | Potency [3] | Potency [4]

CCOC(=O)Nc1ccc2c(c1)N(C(=O)CCN1CCOCC1)c1ccccc1S2
inactive: Potency [1] | Potency [2] | Potency [3] | Potency [4]

Nc1nnc(-c2cccc(Cl)c2Cl)c(N)n1
inactive: Potency [1] | Potency [2] | Potency [3] | Potency [4]

NC(=Nc1ccccc1)Nc1ccccc1
inactive: Potency [1] | Potency [2] | Potency [3] | Potency [4]

CC(C)(O)c1ccccc1CC[C@@H](SCC1(CC(=O)O)CC1)c1cccc(/C=C/c2ccc3ccc(Cl)cc3n2)c1
inactive: Potency [1] | Potency [2] | Potency [3] | Potency [4]
